PubChem BioAssay (NCI)
The panel holds about 83,000 compounds, 20% with a hit somewhere; the sample as a whole holds those more often.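 A percent growth of 40 corresponds to 60% growth inhibition; 0 means no net growth; -100 means all cells died. Active threshold: below 10.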 Unmarked numbers belong to inactive results. Calls of active or inactive are those of the source.

Tests used:
Test in all cases: NCI-60 one-dose screen, 48 h (100 = growth as untreated, 0 = no growth, -100 = all killed)
Settings in all cases: 10 µM unless noted
[1] = system: NCI-H23 lung
[2] = system: NCI-H226 lung
[3] = system: NCI-H322M lung
[4] = system: HOP-62 NSCLC
[5] = system: NCI-H460 lung
[6] = system: HOP-92 NSCLC
[7] = system: NCI-H522 lung
[8] = system: A549/ATCC NSCLC
[9] = system: 786-0 renal
[10] = system: COLO 205 colon
[11] = system: DU-145 prostate
[12] = system: K-562 leukemia
[13] = system: MALME-3M melanoma
[14] = system: MDA-MB-231 breast
[15] = system: RXF 393 renal
[16] = system: SF-268 CNS
[17] = system: SF-295 CNS
[18] = system: SF-539 CNS
[19] = system: UACC-257 melanoma
[20] = system: M14 melanoma

SMILES	growth [1]	growth [2]	growth [3]	growth [4]	growth [5]	growth [6]	growth [7]	growth [8]	growth [9]	growth [10]	growth [11]	growth [12]	growth [13]	growth [14]	growth [15]	growth [16]	growth [17]	growth [18]	growth [19]	growth [20]
COc1cc(/C=C/C(=O)/C=C/c2cc(OC)c3c(c2OC)OCO3)c(OC)c2c1OCO2	33.2%	73.9%	56.8%	72.8%	23.5%	74.1%	-15.5% (active)	55.1%	29%	13.3%	28.3%	12.4%	46.7%	46%	16.6%	48.7%	89.7%	29.4%	54.1%	31.7%
COc1ccc(/C=N/Nc2cc(=O)[nH]c3ccc(Cl)cc23)cc1	20.2%	80.4%	66.3%	71.9%	23.9%	70.8%	-42.7% (active)	40.2%	62.1%	83.3%	64.7%	20.9%	46%	71.3%	85.6%	58.9%	72.6%	97.2%	81.7%	54.8%
COc1ccc(C(=S)N2CCN(c3cccc(C)c3)CC2)cc1OC	65.2%	98.4%	99.7%	90.6%	51.8%	81%	22.8%	59.4%	80.6%	80.2%	90.7%	25.5%	80%	77.3%	67.8%	84.7%	57.4%	82.2%	77.7%	38.4%
COc1cccc2c(=O)c3c(sc12)c(NCCCN)nc1ccccc13	59.7%	63.4%	64.4%	53.2%	-30.1% (active)	45.7%	56.5%	36.3%	68.2%	-24.6% (active)	33.1%	-7.71% (active)	90.9%	10.3%	61%	61.4%	72.8%	56.1%	94.1%	33.9%
CCCCCCN1C(=O)/C(=c2\sc3n(c2=O)C2C(NN=3)N(CC)C(=O)N2CC)c2ccccc21 (stereo not given)	25.6%	-5.26% (active)	43.5%	-1.75% (active)	-27.7% (active)	37%	-28.7% (active)	-47.6% (active)	-67.2% (active)	7.62% (active)	24.4%	6.81% (active)	6.95% (active)	14.8%	25.8%	27.5%	-23% (active)	-54.9% (active)	39.3%	20.3%
C=CCNc1ccc2c3c(cccc13)C(=O)N(N1C(=O)c3cccc4cccc(c34)C1=O)C2=O	91.9%	93.9%	102%	96.3%	102%	98.7%	93.9%	98.2%	104%	117%	109%	103%	110%	108%	104%	98.1%	102%	99.8%	98.5%	102%
COc1ccc(N)c(N)c1	96.4%	113%	95.4%	105%	105%	92.5%	81.4%	98.1%	102%	105%	111%	97.8%	91.7%	105%	105%	117%	99.1%	97.4%	114%	101%
Cc1cccc(NCc2cn(-c3ccc(C(=O)O)cc3)nc2-c2ccc(C(=O)O)cc2)n1	110%	99.8%	105%	104%	104%	105%	95.8%	104%	102%	111%	103%	96.8%	96.5%	95.2%	115%	96.2%	102%	98.5%	109%	110%
